Not all results are given here.
aSyn 5UTR act = Activators via SNCA 5'UTR binding, MLPCN; alpha-synuclein 5'UTR reporter, activators screen; activity score, % (tested at 7.5 µM), hits read low; 300,000 compounds, 7.1% hits; in the data active = activity score below about -60%
Starred values were filed as active, the others as inactive.

SMILES	aSyn 5UTR act
Oc1ccc(-c2csc(Nc3ncccn3)n2)cc1O	-178*
Cc1cc(O)ccc1N/C=C/c1onc(C)c1[N+](=O)[O-]	-110*
CC1=C(C)CC(C(=O)NCC(=O)c2ccccc2)C(C(=O)O)C1 (configuration not stated)	-169*
CC1Oc2ccccc2N(CC(=O)NCc2ccccc2)C1=O (configuration not stated)	-91*
Cn1c(SCC(=O)c2ccccc2)nnc1-c1cccs1	-102*
COc1cccc(CNC(=O)Cc2ccc(NC(=O)C3=C(C)OCCS3)cc2)c1	-80*
CC(=O)Nc1c(-c2ccc3ccccc3c2)nc2ccccn12	-124*
O=C(CSc1ccc(F)cc1)NC1CCCCC1	-69*
O=C(NCCCc1ccccc1)c1cnc2n(c1=O)CCS2	-125*
Cc1ccn2c(c1)nc(=S)n2C(=O)c1ccco1	-202*
CCCOc1ccc(N2C(=O)CC(N(O)c3ccccc3)C2=O)cc1 (configuration not stated)	-77*
Cc1cccc(/C(N)=N/OC(=O)CCC2CCCCC2)c1	-109*
O=C(c1ccco1)N1CCN(c2ncnc3c(-c4ccccc4)nsc23)CC1	-106*
COC(=O)c1sc(NC(=S)NC(=O)c2ccccc2)nc1C	-198*
N#Cc1ccccc1OCc1nnc(-c2ccccc2Br)o1	-178*
O=C(Nc1ccccc1Br)c1ccc2nccnc2c1	-113*
O=[N+]([O-])c1ccc(-c2cc(-c3ccc(Cl)cc3)n[nH]2)cc1	-75*
Oc1c(Br)cc(/C=N/Nc2nncc3ccccc23)cc1Br	-109*
Cc1ccc(C(=O)Nc2ccc(Cl)cc2C)c(Cl)c1	-71*
O=C1CC(c2ccc3c(c2)OCO3)Sc2nc3ccccc3n21 (configuration not stated)	-160*
NC(=O)c1c(NC(=O)c2ccncc2)sc2c1CCCC2	-121*
CCC(CC)c1nnc(NC(=O)c2ccc3c(c2)OCO3)s1	-169*
CC1CCOC(c2coc3ccccc3c2=O)O1 (configuration not stated)	-113*
O=c1oc2ccccc2cc1-c1ccccc1	-118*
FC(F)(F)c1ccccc1/C=N/Nc1ccccn1	-94*
SMILES	aSyn 5UTR act
COC(=O)c1c(NC(=O)c2ccccc2)sc2c1CC(C)(C)OC2	-69*
CC(C)Sc1nc2ccc(N3C(=O)C4CCCCC4C3=O)cc2s1 (configuration not stated)	-126*
O=C(Nn1c(SCc2cccc([N+](=O)[O-])c2)nc2ccccc2c1=O)c1ccccc1	-145*
Cc1ccccc1N=CC1=C(O)c2ccccc2C1=O	-138*
O=C(NCc1ccccc1Cl)c1cc2ccccc2oc1=O	-144*
Cn1c(=N)n(CC(=O)c2ccc(F)cc2)c2ccccc21	76
Cc1cccc(N2CCN(C(=O)c3c(-c4ccccc4)noc3C)CC2)c1C	65
COCCCNc1oc(-c2ccccc2F)nc1C#N	-84*
CCCCOC(=O)Nc1ccc(C(C)C)cc1	-276*
CCOC(=O)c1cn(-c2c(Cl)cccc2Cl)c2cc(Cl)c([N+](=O)[O-])cc2c1=O	-90*
CCOc1ccc(OCc2cccc(C(=O)N3CCOCC3)c2)cc1	102
O=[N+]([O-])c1ccc(-c2nc(=S)c3c(o2)CCCC3)cc1	-106*
COc1ccccc1-c1cnn2c(NCc3ccccc3)cc(C)nc12	-75*
CSc1ncc(-c2ccc(Cl)cc2)[nH]1	-145*
CC(C)(C)NC(=S)NNC(=O)c1cccc(Br)c1	-121*
CC(C)(C)N=C1NN=C(c2ccc(Cl)cc2)CS1	-108*
COc1ccc(NC(=S)N2CCc3ccccc3C2)cc1	-82*
O=c1nc2sc3ccccc3n2c(=O)n1-c1cccc(Cl)c1	-169*
Clc1ccc(OCc2nc(-c3ccncc3)no2)c(Br)c1	-119*
C=C1C(=O)O[C@@H]2[C@H]1[C@@H](OC(=O)/C(C)=C/C)C/C(C)=C\C(=O)/C=C(\C)[C@@H]2O	-311*
O=Cc1c(NCc2ccco2)nc2ccccn2c1=O	-89*
Clc1c(-c2ccccc2)nnn1-c1ccccc1	-65*
CN(C)/C=C/C(=O)c1ccc(Br)cc1	-70*
CC(C)NC(=O)CCCOc1ccc(Cl)cc1Cl	-68*
COc1cccc2sc(/N=C/N(C)C)nc12	-81*
SMILES	aSyn 5UTR act
Nc1ccccc1C(=O)NNC1=C(C(=O)C(F)(F)F)CCC1	-278*
COc1cccc(C2c3c(oc4ccccc4c3=O)C(=O)N2Cc2ccco2)c1 (configuration not stated)	-99*
N=c1oc2ccccc2cc1C(=O)NC1CCCCCC1	-116*
COc1cc(/C=N\Nc2nc3ccccc3o2)cc(OC)c1OC	-186*
Cc1ccc(/C=C/C(=O)c2c(C)nc3ccccn23)cc1	-90*
CCCN1CCN(CCCNC(=O)c2ccc3nc(N4CCCCC4)sc3c2)CC1	-214*
N#C/C(=C/c1ccc(O)c(O)c1)c1nc2ccccc2[nH]1	-148*
CC(=O)Nc1ccc(-c2csc(NC(=O)C3=COCCO3)n2)cc1	-115*
CN(C)/C=N/c1nc(-c2ccc3ccccc3c2)cs1	-145*
COc1ccc(CNC(=O)CSCc2ccccc2Cl)cc1	-62*
Cc1ccc(NC(=O)CN2C(=O)N/C(=C/c3ccc(N4CCOCC4)cc3)C2=O)cc1	-118*
COc1ccc(C)cc1N=Nc1ccc(O)c2ncccc12	68
O=C(COc1ccc(/C=N/NC(=O)c2ccncc2)cc1)Nc1ccccc1	-72*
O=C(/C=C/Nc1ccc(Oc2ccccc2)cc1)c1ccco1	-201*
O=C(Nc1ccccc1-c1ccccc1)C12CC3CC(CC(C3)C1)C2	-78*
CC(C)(C)NC(=O)COc1ccc(-c2ccccc2)cc1	-110*
CNS(=O)(=O)c1cccc(C(=O)Nc2cccc(Cl)c2)c1	-111*
O=C(Nc1cccc(-c2ccc(N3CCOCC3)nn2)c1)c1ccc([N+](=O)[O-])cc1	-99*
CCCCCCCCCCCCCCCCn1cc[n+](C)c1	141
CCCCN1CC(O)=C(c2nc3ccccc3[nH]2)C1=N	-107*
Cc1ccnc(N=Cc2nc(-c3ccccc3Br)oc2O)c1	-102*
Cc1cccc(NC(=O)CSc2nnc(-c3ccccc3C)o2)c1	-94*
Clc1ccccc1-c1ncc(-c2ccccc2)o1	-143*
CSC(=S)N/N=C/c1ccc(N(C)C)cc1	-96*
NC(=O)c1ccccc1NC(=O)/C=C/c1ccccc1	-116*
SMILES	aSyn 5UTR act
O=C1NC(c2ccc(Br)cc2)=N/C1=C/c1ccco1	-149*
Cc1cc(C)n(-c2nc3c(c(=O)[nH]c(=O)n3C)n2CC(O)COc2ccc(Cl)cc2Cl)n1 (configuration not stated)	73
O=C(/C=C/c1ccccc1)NC1CC2CCC1C2 (configuration not stated)	-110*
COc1ccc(-c2cccc(C(=O)N3CCOCC3)c2)cc1	-80*
Cc1ccc(-n2nc(C)c3c(C)cc(=O)[nH]c32)cc1	-69*
O=[N+]([O-])c1ccc(Sc2cccc[n+]2[O-])c2nonc12	85
COc1ccc(CCn2c(=N)c(C(=O)NCCN3CCOCC3)cc3c(=O)n4cccc(C)c4nc32)cc1OC	-93*
CC(=O)Nc1cccc(C(=O)OCC(=O)c2ccccc2Cl)c1	-99*
CC/C(=N\Nc1ccccc1[N+](=O)[O-])c1ccc(O)cc1	-90*
C=CCc1cc(/C=C2/NC(=S)NC2=O)cc(OC)c1O	52
O=C(NC1CCCCC1)C(=S)NCc1ccccc1	-71*
O=C(NC(CSCc1ccccc1)C(=O)N/N=C/c1ccc(O)cc1O)c1ccc([N+](=O)[O-])cc1 (configuration not stated)	84
O=C(O)C(=O)/C(=C\c1ccccc1)c1ccc2ccccc2n1	-90*
N/C(=N\NC(=O)c1ccc(Cl)cc1)c1cnccn1	-67*
COc1ccc(-c2noc(-c3ccc(Cl)cc3)n2)cc1	-131*
CC1CC1C(=O)OCC(=O)NC(=O)NC12CC3CC(CC(C3)C1)C2 (configuration not stated)	-118*
CCOc1ccc2nc(NC(=O)Nc3ccccc3)sc2c1	-131*
